# Assay results: PubChem BioAssay (NCI)
# The panel holds about 83,000 compounds, 20% with a hit somewhere; the sample as a whole holds those more often.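 Single-dose data. Exposure time 48 hours. Values below 10 considered active.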 Values without a mark were called inactive. Calls of active or inactive are those of the source.
# How the values were obtained:
# Assay in all cases: NCI-60 one-dose screen, 48 h (100 = growth as untreated, 0 = no growth, -100 = all killed)
# Settings in all cases: 10 µM unless noted
# NCI-H23 lung = test system: NCI-H23 lung
# NCI-H226 lung = test system: NCI-H226 lung
# NCI-H322M lung = test system: NCI-H322M lung
# HOP-62 NSCLC = test system: HOP-62 NSCLC
# NCI-H460 lung = test system: NCI-H460 lung
# NCI-H522 lung = test system: NCI-H522 lung
# A549/ATCC NSCLC = test system: A549/ATCC NSCLC
# 786-0 renal = test system: 786-0 renal
# COLO 205 colon = test system: COLO 205 colon
# DU-145 prostate = test system: DU-145 prostate
# K-562 leukemia = test system: K-562 leukemia
# MDA-MB-231 breast = test system: MDA-MB-231 breast
# RXF 393 renal = test system: RXF 393 renal
# SF-268 CNS = test system: SF-268 CNS
# SF-295 CNS = test system: SF-295 CNS
# SF-539 CNS = test system: SF-539 CNS
# UACC-257 melanoma = test system: UACC-257 melanoma
# M14 melanoma = test system: M14 melanoma
# MALME-3M melanoma = test system: MALME-3M melanoma
Compound,growth (NCI-H23 lung),growth (NCI-H226 lung),growth (NCI-H322M lung),growth (HOP-62 NSCLC),growth (NCI-H460 lung),growth (NCI-H522 lung),growth (A549/ATCC NSCLC),growth (786-0 renal),growth (COLO 205 colon),growth (DU-145 prostate),growth (K-562 leukemia),growth (MDA-MB-231 breast),growth (RXF 393 renal),growth (SF-268 CNS),growth (SF-295 CNS),growth (SF-539 CNS),growth (UACC-257 melanoma),growth (M14 melanoma),growth (MALME-3M melanoma)
NC(=O)c1cccc(C#CCNC[C@H]2C[C@@H](n3ccc4c(Cl)ncnc43)[C@H](O)[C@@H]2O)c1,99%,99.1%,94.2%,106%,113%,97.3%,101%,101%,116%,108%,111%,101%,107%,102%,105%,98.9%,98.2%,104%,
O=C(CCn1c[n+](CC(=O)c2ccc(-c3ccccc3)cc2)c2ccccc21)Nc1cccc2cccnc12,60.2%,57%,82.8%,94.4%,55.3%,41.7%,89.8%,71.5%,44.2%,78.9%,22.9%,49.6%,69.6%,55%,89.6%,75.5%,23.6%,49.1%,
N#Cc1cn(Cc2ccc(Cl)cc2Cl)c(C(=O)c2ccc(Br)cc2)c1N,93.8%,75.6%,95%,82.6%,95.9%,91.2%,98.2%,99.1%,114%,99.7%,94.9%,88.2%,95.8%,92.7%,83.7%,81.4%,92.1%,98%,
CCO/C=N/C1=C(C#N)C(c2ccc(F)cc2)c2sc3c(CC)cccc3c2O1 (configuration not stated),28.3%,51.6%,42.6%,48.6%,3.42% (active),8.86% (active),24.6%,26.3%,12.6%,19.3%,8.58% (active),29.7%,-20.6% (active),47.5%,-6.92% (active),-12.7% (active),69.5%,8.85% (active),
COc1ccccc1-n1cc(C#N)c(N)c1C(=O)c1ccc(C)cc1,89.4%,98.4%,90.8%,77.7%,101%,64%,89.8%,94.8%,95.6%,99.2%,28.4%,90.9%,76.6%,90.6%,74.1%,97%,78.3%,59.8%,
CC[C@]12C=CCN3CC[C@@]4(c5cc(NC(=O)COc6cc(O)c7c(=O)cc(-c8ccccc8)oc7c6)c(OC)cc5N(C)[C@H]4[C@@](O)(C(=O)OC)[C@@H]1OC(C)=O)[C@@H]32,-92.9% (active),-70.4% (active),-51.8% (active),-73.6% (active),-57.7% (active),-49.7% (active),-68.5% (active),-59.9% (active),-81% (active),-33.6% (active),-1.41% (active),-58.3% (active),-92.1% (active),-60.6% (active),-85.3% (active),-77.1% (active),-76.1% (active),-75.4% (active),
FC(F)(F)c1cc(Nc2cccc(Oc3ccc(NC4=NCCN4)nc3)c2)ccc1Cl,19.5%,41.9%,-3.79% (active),-47.9% (active),-69.2% (active),2.14% (active),12.1%,-11.4% (active),-38.3% (active),-19.3% (active),-19% (active),9.73% (active),18.1%,34.8%,-78.5% (active),51.6%,27%,-50.7% (active),
C=C(C=O)[C@@H]1CC[C@]2(C)[C@H](CC=C3[C@H]4[C@@H](C)[C@H](C)CC[C@]4(C(=O)OC)CC[C@]32C)[C@@]1(C)CCC#N,-6.81% (active),-44.8% (active),32.9%,20.7%,1.89% (active),-1.56% (active),80.6%,5.57% (active),3.46% (active),16.7%,8.57% (active),-21.9% (active),,20%,7.53% (active),-61.4% (active),-20.3% (active),,-63.6% (active)
CNc1ncc2cc(-c3ccc(-c4ncccc4F)cc3Cl)c(=O)n(CC3OCC(N)CO3)c2n1 (configuration not stated),78.4%,64.3%,79.5%,47.1%,102%,75.7%,57.1%,56.9%,46.4%,63.3%,78.8%,10.8%,-9.68% (active),24.8%,74.3%,67.4%,93%,87.9%,
O=C(Cn1cc[n+](CC(=O)c2ccc(-c3ccccc3)cc2)c1)Nc1cccc2cccnc12,76.8%,83.7%,95.7%,88.4%,87.8%,42.3%,88.1%,95.8%,74.2%,86.4%,50.5%,73.1%,98.3%,65.5%,102%,79.1%,34.4%,85%,
NC(N)=Nc1ccc(Oc2cccc(Nc3ccc(Br)c(C(F)(F)F)c3)c2)cc1,13.8%,39.2%,44.8%,-37.1% (active),-66.9% (active),15%,33.7%,32.7%,-31.2% (active),22.8%,-11.1% (active),-7.69% (active),40.7%,25.3%,-65.3% (active),54.3%,0.206% (active),8.54% (active),
C=CCn1c(SCC(=O)Nc2ccc(C(=O)/C=C/c3ccc(Br)cc3)cc2)nnc1-c1c[nH]c2ccccc12,90%,84.7%,93.7%,92.7%,95.4%,82.5%,73.5%,102%,109%,91.6%,66.8%,86.2%,,70.7%,90.2%,88.2%,107%,,91%
COc1cc2nc(Cl)nc(Nc3cccc(C4=Nc5c(N)nc(N)nc5NC(c5ccc(Br)cc5)C4)c3)c2cc1OC (configuration not stated),91%,93%,98.1%,43.5%,28%,68.2%,55.9%,64.7%,66.3%,90%,,92.9%,77.2%,84.4%,32%,93.2%,105%,84.1%,
COc1ccc(/C=C(\C#N)C(=O)N2c3ccccc3Sc3ccc(SC)cc32)cc1F,91.4%,88.8%,90%,97%,94.4%,84.5%,85.7%,84.4%,111%,97.3%,80.8%,84.7%,100%,91.8%,104%,96.7%,93.1%,105%,
C#C[C@]1(O)CC[C@H]2[C@@H]3CC=C4c5sc(-c6cccc(O)c6)nc5CC[C@]4(C)[C@H]3CC[C@@]21C,-26.8% (active),-29.4% (active),-5.55% (active),-20.8% (active),-52.9% (active),3.14% (active),-16.2% (active),-57.6% (active),-25.3% (active),2.17% (active),-5.49% (active),-40.8% (active),-68.5% (active),-15.4% (active),-64.7% (active),-68.9% (active),-42.6% (active),-41.1% (active),
C#C[C@]1(O)CC[C@H]2[C@@H]3CC=C4c5sc(-c6ccc(C)cc6)nc5CC[C@]4(C)[C@H]3CC[C@@]21C,46.4%,99.3%,33%,23.2%,-0.692% (active),27.6%,38.3%,-52.5% (active),104%,39.8%,6.37% (active),4.97% (active),-68.1% (active),7.62% (active),-66.5% (active),-47.7% (active),-17.9% (active),-49.9% (active),
CCN1CCN(C(=O)[C@]23CCC(C)(C)C[C@H]2C2=CC[C@@H]4[C@@]5(C)Cc6c([nH]c7ccccc67)C(C)(C)[C@@H]5CC[C@@]4(C)[C@]2(C)CC3)CC1,87.7%,84.4%,89.1%,110%,76.5%,90.5%,59.7%,94.2%,102%,83.3%,,74.1%,75.9%,90.1%,91.9%,94%,88.2%,84.5%,
